# Compound activity deposited in PubChem BioAssay by several laboratories.
# PHOSPHO1 block = blocks human PHOSPHO1 phosphatase activity | AID 1565 | recombinant PHOSPHO1, absorbance phosphatase assay | Q8TCT1 | hit rate 1.1% among 290,000 | inhibition, % at 13.3 µM; in the data active = inhibition above about 60%
# Efflux pump mplx = antifungal efflux pump inhibition, Nile Red retention; hit rate 0.44% among 330,000; S. cerevisiae Candida pump triplex; AID 485275; inhibition, % at 10 µM;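 active = plate passing quality check with inhibition over a set limit, or well fluorescence over plate mean plus 4 SD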;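 also: Nile Red retained in pooled yeast measured as flow cytometry median fluorescence; 0% = buffer negative control and 100% = Enniatin B positive control; higher means more Nile Red kept so more efflux inhibition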
# Cardio protect = modulators protecting cardiomyocytes from myocardial damage | AID 588492 | protection from H2O2 cell death, % at 20 µM | hit rate 0.63% among 360,000 | H9c2 cardiomyocytes, H2O2 injury protection, ATPLite, 2 h;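 active = compounds giving at least 50% protection of heart cells from peroxide-induced death in the single-dose screen, raw or plate-pattern-corrected value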;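 also: 0% = DMSO wells with peroxide and 100% = DMSO wells without peroxide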
# Calb FLC = affects C. albicans growth with fluconazole; hit rate 0.57% among 300,000; growth inhibition, % (no concentration beside the values); AID 1979; C. albicans CaCi-2 (fluconazole-resistant clinical isolate) + fluconazole, Alamar Blue growth, 48 h;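 active = growth inhibition above about 58% in most replicates, limit read from the data, passing the limit was not always enough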;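 also: all wells also contain fluconazole at 8 µg/ml as a sub-toxic cotreatment; 0% = median of DMSO wells and 100% = median of geldanamycin control wells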
# KCC2 mod = KCC2 (human) Cl- transport modulation. hit rate 2.2% among 190,000. Q9H2X9. KCC2 cells, thallium flux FluoZin-2 fluorescence. AID 1456. B-score of Tl+ flux slope (higher = more flux/activation; lower = inhibition) at 10 µM;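 active = thallium flux slope and its plate-corrected score both differing from the plate sample mean at a set confidence after two filtering rounds, in either direction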;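 also: slope of fluorescence scaled to starting intensity during 10 to 20 s after thallium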
# Target sequence (Q9H2X9 whole entry, looked up): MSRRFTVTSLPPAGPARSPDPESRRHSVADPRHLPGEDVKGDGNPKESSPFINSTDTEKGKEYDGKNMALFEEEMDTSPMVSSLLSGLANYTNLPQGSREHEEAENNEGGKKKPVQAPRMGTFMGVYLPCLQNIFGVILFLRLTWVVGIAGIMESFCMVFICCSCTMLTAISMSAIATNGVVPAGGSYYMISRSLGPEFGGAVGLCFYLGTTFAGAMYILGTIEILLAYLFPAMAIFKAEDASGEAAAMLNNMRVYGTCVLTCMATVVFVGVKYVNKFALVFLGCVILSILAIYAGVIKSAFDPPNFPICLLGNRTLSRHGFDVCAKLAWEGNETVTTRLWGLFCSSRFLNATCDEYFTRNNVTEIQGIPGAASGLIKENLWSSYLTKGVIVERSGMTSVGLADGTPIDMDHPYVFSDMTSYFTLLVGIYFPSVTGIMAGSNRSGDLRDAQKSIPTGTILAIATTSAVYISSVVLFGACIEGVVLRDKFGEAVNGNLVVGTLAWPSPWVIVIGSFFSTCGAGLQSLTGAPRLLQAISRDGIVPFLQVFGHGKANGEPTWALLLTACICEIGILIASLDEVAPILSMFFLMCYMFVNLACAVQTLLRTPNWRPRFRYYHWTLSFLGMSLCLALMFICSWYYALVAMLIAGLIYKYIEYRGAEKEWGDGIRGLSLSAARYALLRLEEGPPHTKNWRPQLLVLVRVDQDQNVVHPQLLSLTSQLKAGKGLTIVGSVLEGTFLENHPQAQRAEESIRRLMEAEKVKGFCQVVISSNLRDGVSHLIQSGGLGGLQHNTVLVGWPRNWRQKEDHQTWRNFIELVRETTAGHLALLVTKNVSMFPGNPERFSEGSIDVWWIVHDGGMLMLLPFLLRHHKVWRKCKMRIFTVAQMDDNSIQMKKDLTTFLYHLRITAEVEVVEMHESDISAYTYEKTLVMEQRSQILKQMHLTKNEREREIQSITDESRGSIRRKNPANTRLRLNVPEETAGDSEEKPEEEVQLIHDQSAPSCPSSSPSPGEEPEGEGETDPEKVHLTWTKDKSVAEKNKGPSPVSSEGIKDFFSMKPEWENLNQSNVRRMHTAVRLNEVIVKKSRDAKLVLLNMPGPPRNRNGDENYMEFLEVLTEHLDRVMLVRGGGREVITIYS
# Cmpd fluor yeast = counter-screen for efflux pump inhibitors: compound fluorescence | hit rate 4% among 1,700 | fluorescence ratio to DMSO, % at 10 µM | shares compounds with Efflux pump mplx | S. cerevisiae AD/pABC3, flow cytometry | AID 588517;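 active = fluorescence ratio to DMSO above its plate's cutoff, the plate mean ratio plus 5 SD, cut at about 210% in these data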;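 also: unstained yeast with no Nile Red so the signal is compound autofluorescence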
# CaMdr1 efflux inh = Candida Mdr1 efflux pump inhibition | hit rate 1% among 1,700 | AID 588518 | S. cerevisiae AD/CaMDR1, Nile Red efflux, flow cytometry | shares compounds with Efflux pump mplx | inhibition, % at 10 µM; in the data active = inhibition above about 26%;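 also: 0% = DMSO vehicle and 100% = reference inhibitor; higher means more Nile Red retained so more efflux inhibition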
# Cdr2 pump inh = blocks the Candida albicans Cdr2 efflux pump in yeast; shares compounds with Efflux pump mplx; S. cerevisiae AD/CaCDR2, Nile Red retention, flow cytometry; Nile Red retention ratio vs DMSO, % at 10 µM; hit rate 4% among 1,700; in the data active = Nile Red retention ratio vs DMSO above about 190%;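 also: higher ratio means more blocking of Cdr2 efflux of the dye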
# Cdr1 pump inh = inhibitors of Candida albicans Cdr1 efflux pump; shares compounds with Efflux pump mplx; S. cerevisiae AD/CaCDR1, Nile Red efflux, flow cytometry; inhibition, % at 10 µM; hit rate 1% among 1,700; AID 588522;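 active = inhibition above the screen-wide mean plus twice its standard deviation, cut at about 32% in these data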
# * = called active by the depositor; i = inactive; · = not tested or not shown. Sampled rows, rich in hits. Any-hit rate of the full collection: about 3.3%.
SMILES,PHOSPHO1 block,Efflux pump mplx,Cardio protect,Calb FLC,KCC2 mod,Cmpd fluor yeast,CaMdr1 efflux inh,Cdr2 pump inh,Cdr1 pump inh
O=C(COc1ccc(F)cc1)Nc1nnc(C2CC2)s1,·,0,-9,-7,·,106,0,116,0
Cc1nn2c3c(cnc2c1-c1ccccc1)C(=O)CCC3,-3,0.6*,3,-5,·,106,0,103,0
COc1ccc([C@H]2[C@H](C(=O)C(C)(C)C)N3N=Cc4ccccc4C3[C@]23N=C(c2ccccc2)OC3=O)cc1 (some centres undefined),-5,0.8*,8,12,-0.56,121,0,129,0
Cc1ccc(NC(=O)NCCCN2CCOCC2)cc1,-8,0,1,1,0.58,·,·,·,·
NC1=NC[C@@H](Cc2ccc(O)cc2)N1CCc1cccc(F)c1,44,0,2,-9,0.77,109,0,98,0
CCC(=O)N1CCC2(CC1)Oc1ccc(Cl)cc1C(=O)C21CC(c2ccc(Cl)cc2)=NO1 (centres undefined),44,0,-7,-17,0.48,107,0,108,0
O=[N+]([O-])c1cc([N+](=O)[O-])c(Oc2cc(F)ccc2F)cc1NN1CCCCC1,4,0,-11,-3,·,·,·,·,·
CN1C2CCC1CC(NS(=O)(=O)c1ccc(C#N)cc1)C2 (centres undefined),33,0,2,-9,·,·,·,·,·
N#Cc1c2n(c3c(=O)n(Cc4ccccc4)cnc13)CCCC2,-3,0,0,12,-0.47,·,·,·,·
OC[C@@H]1CN(Cc2ccncc2)C[C@H](n2cnc3c(NCc4ccco4)ncnc32)O1,·,·,5,·,·,·,·,·,·
COc1ccc(-n2c(Cc3cccn3C)nnc2SCC(=O)Nc2cccc(F)c2)cc1,5,0,-12,1,-1.6,84,0,100,0
C#CCOCCOCCOCCNc1nc(N2CCN(C(=O)[C@H](CCC(=O)O)n3cc([C@@H](N)[C@H](C)CC)nn3)CC2)nc(N2CCN(C(=O)[C@H](CCC(=O)O)n3cc([C@@H](N)CCSC)nn3)CC2)n1,·,0,-1,·,·,·,·,·,·
COc1ccc(CNC(=O)c2cn(Cc3ccc(S(=O)(=O)N(C)C)cc3)c(=O)s2)cc1,·,·,-3,·,·,·,·,·,·
CCCCCCCCCCCCCCCC[n+]1ccc(/C=N/O)cc1,24,2.0*,-20,·,i,108,0,118,0
COc1cccc(NC(=O)c2cc3c(=O)n4ccccc4nc3n(CC(C)C)c2=N)c1,-3,1.6*,-7,3,0.15,99,0,95,0
COc1ccccc1CNC(=O)CCNC(=O)C1CCN(S(=O)(=O)c2ccccc2)CC1,40,0,-3,·,·,·,·,·,·
O=C(NCCO)C(=O)Nc1cc2c3c(c1)CCN3C(=O)CC2,18,0,1,32,·,·,·,·,·
CC(OC(=O)/C=C/c1ccccc1Cl)C(=O)NC1CCCCC1C (centres undefined),·,0,-3,34,·,·,·,·,·
Cc1ccc2c(c1)[C@H]1[C@H](CO2)[C@H](c2ccccc2)[C@]2(C)C(=O)Nc3ccc(F)cc3C(=O)N12,·,·,-1,·,·,·,·,·,·
O=C(CCSc1nc(-c2ccco2)cc(C(F)(F)F)n1)N1CCN(c2ccccc2)CC1,20,0.5*,-4,-39,0.19,105,0,106,0
CCC(C)C(=O)Nc1nc2ccc(OC)cc2s1 (centres undefined),28,0,-1,-30,-0.53,·,·,·,·
O=C(O)CC(c1ccccc1)c1ccc2c(c1)OCO2 (centres undefined),·,·,1,·,·,·,·,·,·
COc1cc2c(cc1OC)CN(C(=S)Nc1cccc(Cl)c1C)CC2,20,0.7*,-6,2,-0.85,100,0,96,0
Nc1c(N(CCC2=CCCCC2)C(=O)c2ccccc2F)c(=O)[nH]c(=O)n1Cc1ccccc1,·,0,3,·,·,·,·,·,·
Cn1c(=O)c2cc(S(=O)(=O)NCCC(=O)Nc3ccc(Cl)cc3)ccc2n(C)c1=O,-32,-1,1,-5,·,·,·,·,·
SMILES,PHOSPHO1 block,Efflux pump mplx,Cardio protect,Calb FLC,KCC2 mod,Cmpd fluor yeast,CaMdr1 efflux inh,Cdr2 pump inh,Cdr1 pump inh
Cc1ccc(NC(=O)Nc2ccc(C(=O)N3CCOCC3)cc2)cc1,14,0,-4,-1,·,·,·,·,·
C=CCN1C(=O)c2ccccc2NC1c1cc(Br)cs1 (centres undefined),0,0,-6,-7,·,·,·,·,·
COC(=O)NCc1ccc(S(=O)(=O)N2CCOCC2)cc1,28,0.5*,4,6,-0.77,95,0,106,0
COc1ccc(-c2cc(=O)c3ccccc3o2)cc1,31,0,18,0,-1.1,·,·,·,·
COc1ccc(NC(=O)N(C)C[C@H]2Oc3ccc(NC(=O)Cc4ccccc4)cc3CC(=O)N([C@H](C)CO)C[C@H]2C)cc1,·,0,13,·,·,·,·,·,·
CCc1c(C)nc2cc(-c3ccccc3)[nH]n2c1=O,24,0,-7,9,·,·,·,·,·
O=C(NCCCN1CCOCC1)Nc1ccc(Cc2ccc(NC(=O)NCCCN3CCOCC3)cc2)cc1,-31,6.8*,-3,-1,0.64,97,0,102,0
CCCCOC(=O)c1ccc(NC(C)=O)cc1,7,0.6*,-2,-4,0.6,103,0,106,0
CCc1cc2c(-c3ccccc3)cc(=O)oc2c(CN2CCOCC2)c1O,-41,0.8*,2,17,-1.3,106,0,118,0
Cc1sc2ncnc(SCC(=O)NC3CC3)c2c1C,12,0,0,-18,2.8,·,·,·,·
COc1ccc(N2CCN(C(=O)c3ccc(NC(=O)C4=CSCCO4)cc3)CC2)cc1,43,0,-1,-10,·,·,·,·,·
Cc1ccc(S(=O)(=O)NCC(=O)NNC(=O)c2ccccc2Cl)cc1C,·,0,1,·,·,·,·,·,·
COc1ccc(N2C(=O)CC(N3CCN(c4ccc(C(=O)c5cccnc5)cc4)CC3)C2=O)cc1 (centres undefined),28,9.8*,4,2,·,96,0,96,0
CC/C=C(/NC(C)=O)c1ccccc1,·,0,3,·,·,·,·,·,·
O=C(Nc1ccc(F)c(Cl)c1)C1CCCC1,·,0,-4,-7,·,·,·,·,·
Cc1ccc(NS(=O)(=O)c2cccc(C(=O)Nc3c(C)n(C)n(-c4ccccc4)c3=O)c2)cc1,0,0,·,-1,·,·,·,·,·
CC(C)c1ccc(CNC(=O)C2CCCN2S(=O)(=O)c2ccccc2)cc1 (centres undefined),38,0,-4,-22,·,·,·,·,·
O=C1/C(=C\c2ccccn2)SC(=S)N1Nc1ncc(C(F)(F)F)cc1Cl,-63,0,-4,27,-1.4,·,·,·,·
COc1ccc(/C=N/Nc2cc(N3CCOCC3)ncn2)c(OC)c1,-18,0,-1,14,·,·,·,·,·
O=C(O)[C@@H]1CCCN1C(=O)CCc1c[nH]c2ccccc12,33,0,-7,3,·,·,·,·,·
